Results on 10 compounds are retold here after PubChem BioAssay AID1273 (Columbia University Molecular Screening Center, 2008).

Molecules are shown by their SMILES. The campaign covered roughly 130,000 compounds. About 1,200 (0.92%) were called active. The sample holds actives, similar compounds and a random draw of the others, so the mix is not that of the screen.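 Rule for the calls: active = inhibition above the mean plus 3 SD, with well images judged a real hit on visual review (cut at about 60% in these data, passing the limit was not always enough); inconclusive = inhibition over the cutoff but images rejected on review; inactive = inhibition not above the cutoff.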

Broadly, the inhibition is the drop in the measured response relative to a control, in per cent.

The experiment in a line: inhibitors of insulin promoter-driven GFP, primary screen, imaging, TRM-6 cells (human fetal islet line), eGFP reporter, cell count (AID 1273;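 for normalized cell count: cells exposed to compound for 48 h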). As to conditions: at 2 µM; inhibition: stronger effect = higher value; normalized cell count: measured here: cell count, toxicity.
Turning to `CN(C)P(=S)(Nc1ccccc1)C(Cl)(Cl)Cl` (stereo not given), the inhibition is 26.7% (inactive) and the normalized cell count came to 29.6%.
With `C=CCN(CC=C)C(=O)Nc1ccc(OCC)cc1`, the inhibition was 36.8% (inactive) and the normalized cell count came out at 88.5%.
Consider `COP(=O)(OC)C(NC(=O)c1ccc(C)cc1)C(Cl)(Cl)Cl` (stereo not given), for which the inhibition was 78.6% (active) and the normalized cell count was 102%.
Consider `CC(c1ccccc1)(c1ccccc1)c1ccncc1`, for which the inhibition is 27.3% (inactive) and the normalized cell count turned out to be 109%.
Turning to `CCN(CC)C(=O)c1ccc(NC(=O)c2cc(-n3cnnc3)ccc2Cl)cc1`, the inhibition was 86.7% (active) and the normalized cell count came to 44.7%.
In the case of `O=C(OCCN1CCOCC1)C1(c2ccccc2)CCCC1`, the inhibition is -36.4% (inactive) and the normalized cell count worked out at 95.2%.
As to `Cc1ccsc1C(=O)C1CCCN(Cc2ccc(O)cc2)C1` (stereo not given), the inhibition is 11.1% (inactive) and the normalized cell count is 139%.
`Cc1ccc(-c2nn(CCC#N)cc2C(=O)O)cc1C`: the inhibition is -30% (inactive) and the normalized cell count is 85.1%.
As for `CC(=O)c1ccc(OC(NC(=O)Cc2ccccc2)C(Cl)(Cl)Cl)cc1` (stereo not given), the inhibition is -6.45% (inactive) and the normalized cell count was found to be 137%.
As for `CCOP(=O)(OCC)C(NC(=O)c1ccc(C)cc1)C(Cl)(Cl)Cl` (stereo not given), the inhibition was -37.5% (inactive) and the normalized cell count is 107%.
